{
  "source": "PubChem BioAssay AID492949",
  "about": "(National Center for Advancing Translational Sciences (NCATS), 2010)",
  "note": "Records with an inconclusive call do not appear. Unmarked numbers belong to inactive results. Calls of active or inactive are those of the source. The call rests on the fitted dose curve; in most records, active means well fitted activation curve with a large enough effect; inconclusive means small, poorly fitted or top-dose-only effect; inactive means no such curve, though single readings can be large or run the other way. Potency means the concentration at half of the fitted maximal effect.",
  "data": [
    {"molecular_target": "Relaxin receptor 1 (Homo sapiens) (UniProt Q9HBX9)", "sequence (Q9HBX9 whole entry, looked up)": "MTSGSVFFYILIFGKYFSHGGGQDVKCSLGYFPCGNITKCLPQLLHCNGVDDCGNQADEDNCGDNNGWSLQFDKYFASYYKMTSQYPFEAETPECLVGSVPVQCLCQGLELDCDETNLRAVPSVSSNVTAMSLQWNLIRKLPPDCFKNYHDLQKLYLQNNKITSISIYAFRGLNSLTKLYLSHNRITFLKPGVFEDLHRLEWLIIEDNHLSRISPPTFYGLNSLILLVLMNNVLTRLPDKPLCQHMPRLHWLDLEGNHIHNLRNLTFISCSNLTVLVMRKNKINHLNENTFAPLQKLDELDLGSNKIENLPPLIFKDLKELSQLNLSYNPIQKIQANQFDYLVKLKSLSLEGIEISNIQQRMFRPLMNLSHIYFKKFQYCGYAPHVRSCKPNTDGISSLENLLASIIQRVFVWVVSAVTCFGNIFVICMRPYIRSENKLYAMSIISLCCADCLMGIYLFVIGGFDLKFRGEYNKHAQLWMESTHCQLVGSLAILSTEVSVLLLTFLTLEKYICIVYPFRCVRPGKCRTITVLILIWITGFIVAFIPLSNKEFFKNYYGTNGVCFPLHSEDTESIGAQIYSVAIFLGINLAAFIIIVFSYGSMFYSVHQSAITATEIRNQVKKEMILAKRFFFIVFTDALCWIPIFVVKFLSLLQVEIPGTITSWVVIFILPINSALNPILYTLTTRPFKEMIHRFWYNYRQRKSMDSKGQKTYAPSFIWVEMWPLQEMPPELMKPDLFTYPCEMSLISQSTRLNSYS", "assay": "qHTS Assay for Agonists of the Relaxin Receptor RXFP1: THP1 Hit Validation; further: nearly all actives have a fitted effect of over 60% in size;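 on activation: 0% = buffer alone basal and 100% = 29 nM porcine relaxin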", "details": "THP1-RXFP1 cells, cAMP TR-FRET, 30 min; series mostly up to 115 µM; activation: at the top concentration", "how_it_was_run": "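THP1 cells stably expressing RXFP1, treated 30 min at 37 C with compounds alongside PDE4 inhibitor Ro 20174. cAMP read by HTRF TR-FRET after lysis; normalized to buffer and 29 nM porcine relaxin; EC50 from Hill fits.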", "values": [
      {"smiles": "Cn1c(=O)c(C(=O)COc2ccc(C#N)cc2)c(N)n(Cc2ccccc2)c1=O", "Potency": "8.7 µM (active)"},
      {"smiles": "NC(=O)c1ccccc1NC(=O)CC12CC3CC(CC(C3)C1)C2", "activation": "8.88% [at 125 µM]"},
      {"smiles": "O=C(Cn1cnc2c(nnn2-c2ccc(F)cc2)c1=O)NCC1CCCO1", "note": "(stereo not drawn)", "Potency": "8.7 µM (active)"},
      {"smiles": "O=C(COc1ncnc2scc(-c3ccccc3)c12)NCCN1C(=O)CSC1=O", "Potency": "19.4 µM (active)"},
      {"smiles": "Brc1ccc(-c2nn3c(-c4ccco4)nnc3s2)o1", "Potency": "17.3 µM (active)"},
      {"smiles": "O=C(O)CCNc1ccc(NCCC(=O)O)c2c1C(=O)c1ccccc1C2=O", "activation": "-29.2%"},
      {"smiles": "CCCC(=O)Nc1ncnc2c1ncn2[C@@H]1O[C@@H]2COP(=O)(O)O[C@H]2[C@H]1OC(=O)CCC", "Potency": "1.23 µM (active)"},
      {"smiles": "CCOC(=O)c1sc(NC(=O)CCc2ccc(OC)cc2)nc1C", "Potency": "17.3 µM (active)"},
      {"smiles": "CC(=O)c1sc(NC(=O)C(C)C)nc1C", "Potency": "19.4 µM (active)"},
      {"smiles": "C=CCSc1nc2c(c(=O)[nH]1)C(C(C)C)C(C#N)=C(N)O2", "note": "(stereo not drawn)", "activation": "-4.28%"},
      {"smiles": "Cn1c(N)c(C(=O)CSc2nnc(NC3CCCCC3)s2)c(=O)n(C)c1=O", "activation": "-30.3%"},
      {"smiles": "CC1(C)Cc2nc3sc4c(SCC(=O)NC(c5ccccc5)c5ccccc5)ncnc4c3cc2CO1", "Potency": "3.88 µM (active)"},
      {"smiles": "O=C(Nc1ccccc1C(=O)N1CCN(c2ccccc2)CC1)c1ccco1", "activation": "2.36% [at 125 µM]"},
      {"smiles": "O=C(O)c1ccc(CN2C(=O)c3ccc(C(=O)O)cc3C2=O)cc1", "activation": "-0.984%"},
      {"smiles": "Cc1cc(C)n2nc(C(=O)Nc3ccc4c(c3)OCCO4)nc2n1", "Potency": "8.68 µM (active)"},
      {"smiles": "Cc1ccc2[nH]c3c(=S)nc[nH]c3c2c1", "Potency": "6.9 µM (active)"},
      {"smiles": "CCC(=O)Nc1ccc(NC(=O)CSc2nc3c(c(=O)n(C)c(=O)n3C)n2CC)cc1", "Potency": "43.6 µM (active)"},
      {"smiles": "CCCC(=O)Nc1ncnc2c1ncn2[C@@H]1O[C@@H]2OP(=O)(O)OC[C@H]2[C@H]1OC(=O)CCC", "Potency": "0.69 µM (active)"},
      {"smiles": "Cn1c(=O)c2sccc2n2c(CCCC(=O)NCc3ccco3)nnc12", "Potency": "34.6 µM (active)"},
      {"smiles": "S=c1nc[nH]c2c1[nH]c1ccccc12", "Potency": "7.74 µM (active)"},
      {"smiles": "C=CCNc1ncnc2c1ncn2C1OC(CO)C(O)C1O", "note": "(stereo not drawn)", "activation": "-48.9%"},
      {"smiles": "c1ccc(-c2nnc(-c3ccccn3)c(-c3ccccn3)n2)nc1", "activation": "-1.89%"},
      {"smiles": "COc1ccc(S(=O)(=O)N2CCOCC2)cc1NC(=O)CSc1nnc2ccccn12", "Potency": "6.9 µM (active)"},
      {"smiles": "Cc1ccc(CN(C)C(=O)c2ccc3c(c2)NC(=O)CS3)o1", "activation": "-37.7%"},
      {"smiles": "CN(Cc1ccccc1)C(=O)c1ccccc1NC(=O)c1ccco1", "activation": "-1.61% [at 125 µM]"},
      {"smiles": "Cc1cc(Br)c2nc3c(c(C(=O)O)c2c1)CCCCC3", "Potency": "3.08 µM (active)"},
      {"smiles": "O=S(=O)(c1cccc(-c2cn3cccnc3n2)c1)N1CCOCC1", "Potency": "13.8 µM (active)"},
      {"smiles": "Cc1ccccc1OCC(=O)Nc1sc(C(=O)Nc2cccc(C)c2C)c(C)c1C#N", "Potency": "7.74 µM (active)"},
      {"smiles": "COc1ccc(OC)c(CNC(=O)C2CCN(C(=O)N(C)C)CC2)c1", "activation": "-4.27%"},
      {"smiles": "CCOP1(=O)OCC2OC(n3cnc4c(N)ncnc43)C(O)C2O1", "note": "(stereo not drawn)", "Potency": "8.7 µM (active)"},
      {"smiles": "CCN(CC)CCCN1C=C2C(=O)C(C)(OC(=O)C3CCCC3)C(=O)C=C2C=C1c1ccsc1", "note": "(stereo not drawn)", "activation": "-4.45%"},
      {"smiles": "CN(CC(=O)Nc1ccccc1Cl)C(=O)COC(=O)Cc1c(F)cccc1Cl", "activation": "0.165% [at 43.1 µM]"},
      {"smiles": "NS(=O)(=O)c1ccc(CCNC(=O)C2CCN(c3ncnc4c3nc3n4CCCCC3)CC2)cc1", "Potency": "27.5 µM (active)"},
      {"smiles": "CCS(=O)(=O)Nc1cccc(-c2ccc3nnc(-c4cccnc4)n3n2)c1", "Potency": "27.5 µM (active)"},
      {"smiles": "CN(C)CCCn1c(SCC(=O)Nc2nc(-c3cccc(Br)c3)cs2)nc2ccccc2c1=O", "activation": "-13.1%"},
      {"smiles": "CN(C)c1ccc2nc3c(=O)[nH]c(=O)nc-3n(CC(O)C(O)C(O)CO)c2c1", "note": "(stereo not drawn)", "activation": "-8.95%"},
      {"smiles": "CC[n+]1ccc(/C=C/c2ccc(N(C)C)cc2)c2ccccc21", "activation": "-48.4%"},
      {"smiles": "CC(C)n1c(SCC(=O)N2CCN(C(=O)c3ccco3)CC2)nc2c1c(=O)n(C)c(=O)n2C", "Potency": "6.9 µM (active)"}
    ]}
  ]
}
